Source: PubChem
DT40 TDP1 CPT – qHTS for Inhibitors of human tyrosyl-DNA phosphodiesterase 1 (TDP1): qHTS in cells in presence of CPT. AID 686979, 2013. 420,000 tested, 12% active. Potency, µM (series often up to 46.2 µM), without a hit: top-dose activity change, negative = growth inhibition, most hits filed as inhibitors. chicken DT40 Tdp1-/-;hTDP1 cells + 20 nM CPT, ATP luminescence, 48 h; further: potency means the concentration at half of the fitted maximal effect; on the % scale 0 is the no-effect control and ±100 the full control effect; nearly all actives have a fitted effect of over 55% in size
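Chicken DT40 Tdp1-/- cells complemented with human TDP1, 400 cells/well, exposed to compounds plus 20 nM camptothecin for at least 48 h at 37 C; viability read as ATP content by CellTiter-Glo luminescence.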
TDP1 cell noCPT – qHTS for Inhibitors of human tyrosyl-DNA phosphodiesterase 1 (TDP1): qHTS in cells in absence of CPT. 420,000 tested, 15% active. AID 686978, 2013. Potency, µM (top dose mostly 46.2 µM), for the others: at the top dose activity change, negative = growth inhibition, usual class: inhibitors. DT40 Tdp1-/- hTDP1 cells, no CPT, ATP luminescence, 48 h; further: potency means the concentration at half of the fitted maximal effect; on the % scale 0 is the no-effect control and ±100 the full control effect; nearly all actives have a fitted effect of over 55% in size
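Stably hTDP1-transfected Tdp1-null chicken DT40 cells were treated with library compounds minus camptothecin and grown for at least 48 hr at 37 °C, after which cellular ATP was quantified by luminescence.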
HepG2 viability – qHTS for Inhibitors of TGF-b: Cytotox Counterscreen. AID 588856, 2011. HepG2 CAGA-GFP viability, ATP luminescence, 18 h. Potency, µM (top dose mostly 46.1 µM), without a hit: at the highest dose activity change, negative = cytotoxicity, most hits filed as cytotoxic. 410,000 tested, 0.76% active; further: potency means the concentration at half of the fitted maximal effect
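HepG2 CAGA-GFP cells (1000/well, DMEM with 1% FBS) received compound, then TGF-beta at 500 pg/mL final, and were incubated 18 hours at 37 degrees C. Viability was read by CellTiter-Glo luminescence. Media-only wells were set as complete cell-killing and DMSO as no toxicity.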
TDP1 inh – qHTS Assay for Inhibitors of Tyrosyl-DNA Phosphodiesterase (TDP1); recombinant TDP1, AlphaScreen DNA substrate cleavage; Potency, µM (titrated, usually from 130 µM), inactives show at the highest dose activity change, negative = inhibition, usual class: inhibitors; 350,000 tested, 0.28% active; AID 485290, 2010; further: potency means the concentration at half of the fitted maximal effect; on the % scale 0 is the no-effect control and ±100 the full control effect; nearly all actives have a fitted effect of over 40% in size
Target sequence (Q9NUW8 whole entry, looked up): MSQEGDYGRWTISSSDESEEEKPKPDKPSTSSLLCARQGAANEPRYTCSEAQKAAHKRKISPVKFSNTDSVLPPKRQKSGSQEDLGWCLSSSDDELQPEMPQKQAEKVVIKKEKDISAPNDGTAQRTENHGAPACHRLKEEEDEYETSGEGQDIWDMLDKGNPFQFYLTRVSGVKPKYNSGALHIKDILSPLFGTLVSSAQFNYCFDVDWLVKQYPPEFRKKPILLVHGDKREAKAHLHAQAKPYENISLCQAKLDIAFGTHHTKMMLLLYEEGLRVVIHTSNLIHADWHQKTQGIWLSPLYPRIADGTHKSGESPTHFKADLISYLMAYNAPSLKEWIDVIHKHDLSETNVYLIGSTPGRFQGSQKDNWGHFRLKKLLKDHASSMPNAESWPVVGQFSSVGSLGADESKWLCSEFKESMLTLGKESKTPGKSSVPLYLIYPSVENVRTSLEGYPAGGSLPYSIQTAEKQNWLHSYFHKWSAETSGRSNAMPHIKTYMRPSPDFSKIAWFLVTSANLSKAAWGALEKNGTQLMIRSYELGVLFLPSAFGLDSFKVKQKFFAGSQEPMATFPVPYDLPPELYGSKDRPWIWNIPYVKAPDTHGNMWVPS
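Tdp1 1 nM final; 15 min RT w/ cpd; substrate 15 nM, 5 min; beads 10 ug/ml, 10 min; AlphaScreen read. Neg ctrl: no enzyme.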
IL1B secr inh – qHTS for Inhibitors of Inflammasome Signaling: IL-1-beta AlphaLISA Primary Screen. activity change, % at 57.5 µM. THP-1 LPS/ATP IL-1B secretion, AlphaLISA, 16 h; active compounds read low. 360,000 tested, 4.7% active; in the data active means activity change below about -50%; inconclusive means mostly about -30% to -49%; further: on the % scale 0 is the no-effect control and ±100 the full control effect
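Secreted IL-1B measured by AlphaLISA bead assay after 16 h compound exposure of THP-1 cells; compounds (final up to 57.5 uM) added 1 h before LPS (250 ng/mL) and ATP (1.25 mM) stimulation; lower signal means less secretion.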
TGFb inhibitor – qHTS for Inhibitors of TGF-b. Potency, µM (series often up to 46.1 µM), without a hit: top-dose activity, negative = inhibition, most hits filed as inhibitors. HepG2 CAGA-GFP TGF-b/SMAD3 reporter, GFP fluorescence, 18 h; TGF-beta stimulated, 500 pg/mL final. AID 588855, 2011. 410,000 tested, 1.2% active; further: potency means the concentration at half of the fitted maximal effect; on the % scale 0 is the no-effect control and ±100 the full control effect; nearly all actives have a fitted effect of over 65% in size
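Inhibition of TGF-beta-driven CAGA-GFP reporter expression in HEPG2 cells is measured by cellular GFP fluorescence after 18 h stimulation with 500 pg/mL recombinant TGF-beta in 1% FBS medium at 37 degrees C.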
* = called active by the depositor; ? = inconclusive; . = no result given; ! = repeats disagree; [ ] = another dose, or the depositor's remark. Only some compounds are listed: those with a hit (about 19% of all), similar ones and a draw of the others. Unless noted, the call rests on the fitted dose curve; in most records, active means well fitted curve in the direction sought with a large enough effect; inconclusive means small, poorly fitted or top-dose-only effect, or another doubt; inactive means no such curve, though single readings can be large; an effect the other way counts as inactive or inconclusive.

SMILES	DT40 TDP1 CPT	TDP1 cell noCPT	HepG2 viability	TDP1 inh	IL1B secr inh	TGFb inhibitor
Cc1ccc(-c2n[nH]c(=S)c3ccccc23)cc1S(=O)(=O)NCC1CCCO1 (configuration not stated)	?	?	-17%	.	?	-10%
O=C1C(=O)N(CCCn2ccnc2)C(c2ccc([N+](=O)[O-])cc2)/C1=C(\O)c1ccc2c(c1)OCCO2 (configuration not stated)	-3%	-26%	-6%	4%	-13	-25%
COc1cccc(Cn2c(=O)cc(C)c3c(C)nn(-c4ccc(C)cc4)c32)c1	21µM*	18µM*	-1%	5%	.	-16%
Cc1nnc(NC(=O)CSc2nc3c([nH]c4ccccc43)c(=O)n2-c2ccc(Cl)cc2)s1	?	?	-16%	-5%	.	13%
CCN(CC)S(=O)(=O)c1cc(NC(=O)COC(=O)c2c(C)noc2C)ccc1C	?	-20%	-22%	0%	-50*	-13%
CCCCCCCC#Cc1ccccc1C(NC(=O)OC)C(C(=O)OC)C(=O)OC (configuration not stated)	.	.	.	5%[21 µM]	.	.
CCN(CC)C(=O)[C@H]1CC(CC(=O)NCc2ccco2)C(=O)N2CCc3c([nH]c4ccc(OC)cc34)[C@]12C (some centres not stated)	-15%	-25%	-94%	0%[56.1 µM]	-5	-6%
C/C=C(\C)NNC(=O)Cc1ccc(OC)cc1	-9%	1%	1%	.	.	0%
COc1ccc2c(c1)C(=O)N1[C@H]3c4cc(Br)ccc4OC[C@@H]3[C@H](c3ccccc3)[C@]1(C)C(=O)N2	?	?	-31%	-2%	-18	?
COc1ccc(-c2csc(NC(=O)CCNC(=O)c3ccco3)n2)cc1OC	?	16µM*	-22%	2%	-18	5%
Cc1ccc(Nc2cc(C)c(O)c(C)c2)cc1	5.2µM*	5.2µM*	3%	13%	?	0%
Cc1ccc(NC(=O)Cn2c(=O)n(Cc3ccccc3)c(=O)c3c2c2cc(C)ccc2n3C)cc1	?	?	16%	3%	.	42%
Cc1nn(C)c2c1c(-c1ccccc1)cc(=O)n2CC(=O)NC(C)(C)C	?	?	3%	3%	.	-6%
CN(Cc1ccccc1)C(=O)Cn1ncc2c3ccccc3n(Cc3cccc(Cl)c3)c2c1=O	?	?	6%	3%	.	0%
C=CCn1c(=O)c2ccc(C(=O)NCc3ccccc3)cc2n(Cc2ccccc2Cl)c1=O	8.2µM*	7.3µM*	-1%	2%	11	0%
CN(CC(=O)N1CCN(Cc2ccccc2)CC1)S(=O)(=O)c1ccc(Br)cc1	?	?	-7%	5%[56.1 µM]	-3	-6%
O=C(NCCc1ccccc1)C1CCN(c2ncnc3c2nc2n3CCCCC2)CC1	-5%	3%	6%	4%	.	1%
Cc1cccc(NC(=O)C2CCN(S(=O)(=O)c3c(C)noc3/C=C/c3ccco3)CC2)n1	16µM*	23µM*	9%	3%	?	0%
Nc1nonc1-c1nc2ccccc2n1CC(=O)NC1CCCC1	-25%	-3%	5%	-1%	4	-2%
Cc1ccccc1Cn1c(=O)n(Cc2ccco2)c(=O)c2ccccc21	15µM*	?	-43%	2%	0	10%
Cc1ccc(S(=O)(=O)NC2c3cccc4cccc(c34)C2Sc2n[nH]c(N)n2)cc1 (configuration not stated)	21µM*	16µM*	10%	3%	-1	-15%
Cc1[nH]n(-c2ccccc2)c(=O)c1C(=O)c1ccc([N+](=O)[O-])cc1	?	?	-16%	6%	0	-15%
CCOC(=O)[C@]12CCCC=C1N(Cc1cccc3ccccc13)C(=O)[C@H](CC(=O)N1CCN(C(=O)C3CC3)CC1)C2	?	21µM*	.	.	-12	.
COC(=O)C(C(C)=O)C1c2ccccc2C=C(C)N1C(=O)OC (configuration not stated)	.	.	.	9%[21 µM]	.	.
COc1cc(/C=C/c2ccnc3ccccc23)ccc1N(C)C	2µM*	2.2µM*	-31%	.	.	20%
SMILES	DT40 TDP1 CPT	TDP1 cell noCPT	HepG2 viability	TDP1 inh	IL1B secr inh	TGFb inhibitor
CC(C)OCCCNC(=O)c1ccc2c(c1)N(Cc1c(F)cccc1Cl)C(=O)c1ccccc1S2	23µM*	26µM*	-12%	2%	.	?
CC(C)(C)NC(=O)c1cccc(NC(=O)c2ccc3c(c2)C(=O)N(C(C)(C)C)C3=O)c1	?	10µM*	-29%	.	-96*	?
Cc1cc(C(F)(F)F)n(-c2nc(C(=O)NN)cs2)n1	-10%	-9%	-10%	9%	-7	1%
Cc1ccc2oc(=O)c(/C=C(\O)CC(C)C)nc2c1	23µM*	-87%	-12%	2%	18	-22%
COc1ccc(OC)c(C2NC(=O)NC(C)=C2C(=O)Nc2cc(C)cc(C)c2)c1 (configuration not stated)	-3%	-11%	-4%	.	.	-9%
COc1ccc(NS(=O)(=O)c2ccc(C(=O)N3CCC(C)CC3)cc2)cc1	23µM*	?	-8%	1%	-2	-19%
COc1cc(OC)cc(-c2c(C#Cc3ccsc3)c3cc(-c4ccccc4OC)ccc3n2C)c1	?	-28%	2%	-1%	-4	8%
CN(C)Cc1ccccc1Sc1cccc2ccccc12	?	?	-37%	0%	?	-24%
Cc1cc(CNCCN(C)C)c(C)n1-c1cc(S(=O)(=O)N2CCOCC2)ccc1N1CCCC1	?	16µM*	-20%	.	-6	-9%
COc1ccc(S(=O)(=O)N2CCCCC2)cc1NC(=O)Cc1c[nH]c2ccccc12	?	15µM*	-26%	3%	-7	-13%
